High-throughput results: PubChem, National Center for Advancing Translational Sciences (NCATS)
FLuc modulator – qHTS profiling assay for firefly luciferase inhibitor/activator using purifed enzyme and Km concentrations of substrates (counterscreen for miR-21 project); 360,000 compounds, 6.9% hits; purified FLuc, Km substrates, luminescence inhibition; Luciferin 4-monooxygenase (Photinus pyralis), P08659; Potency, µM (top dose mostly 57.5 µM), without a hit: at the top dose activity change, negative = inhibition, actives largely listed as inhibitors;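 further: plate controls were vehicle for no effect and reference inhibitor for full effect; nearly all actives have a fitted effect of over 55% in size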
Target sequence (P08659 whole entry, looked up): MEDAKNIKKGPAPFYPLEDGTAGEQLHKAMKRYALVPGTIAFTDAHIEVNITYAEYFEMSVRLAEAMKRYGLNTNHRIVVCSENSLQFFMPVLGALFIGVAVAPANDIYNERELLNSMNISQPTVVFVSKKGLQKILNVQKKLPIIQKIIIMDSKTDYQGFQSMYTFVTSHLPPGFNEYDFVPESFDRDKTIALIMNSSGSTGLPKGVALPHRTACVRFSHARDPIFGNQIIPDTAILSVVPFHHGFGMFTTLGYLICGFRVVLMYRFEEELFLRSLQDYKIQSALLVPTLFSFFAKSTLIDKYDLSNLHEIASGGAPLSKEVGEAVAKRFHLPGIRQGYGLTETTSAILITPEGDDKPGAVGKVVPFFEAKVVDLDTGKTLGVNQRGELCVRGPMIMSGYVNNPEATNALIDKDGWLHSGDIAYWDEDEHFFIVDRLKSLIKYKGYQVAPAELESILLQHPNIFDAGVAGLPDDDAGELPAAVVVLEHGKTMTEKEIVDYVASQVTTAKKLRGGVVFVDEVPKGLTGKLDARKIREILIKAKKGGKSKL
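Purified P. pyralis luciferase (10nM final) with 10uM D-luciferin and 10uM ATP (Km levels) in 50mM Tris acetate pH 7.5, 10mM Mg acetate, 0.01% Tween-20, 0.05% BSA; qHTS 6-point titration, ~60 µM downward; luminescence read.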
p53 reactivation – qHTS assay for re-activators of p53 using a Luc reporter | Potency, µM (top dose mostly 92.2 µM), for inactives: top-dose activity change, positive = activation, hits mostly activators | AID 504706, 2011 | 320,000 compounds, 0.063% hits | H1299 p53-A138V BP100-luciferase reporter, luminescence, 24 h; further: % of control where 0% means no effect; nearly all actives have a fitted effect of over 45% in size
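H1299 (p53-null), stable ts p53-A138V + BP100-Luc; 1000 cells/well, Opti-MEM/10% FBS; cpd 4 pt, 1:5; 24 h, 37 deg C, 5% CO2; detection reagent 10 min RT; luminescence.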
Rab9 prom act – qHTS Assay for Rab9 Promoter Activators; Huh7 Rab9 promoter-luciferase reporter, luminescence, 24 h; Potency, µM (series often up to 9.22 µM), without a hit: at the highest dose activation, negative = inhibition, actives largely listed as activators; 320,000 compounds, 2.8% hits; AID 485297, 2010; further: % of control where 0% means no effect; nearly all actives have a fitted effect of over 60% in size
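Quantitative HTS format; Huh7 Rab9-luciferase reporter cells (1500/well) receive compound 2 h post-plating, incubate 24 h at 37 °C, then get luciferase reagent for 10 min before luminescence reading.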
ELG1 genotox – qHTS screen for small molecules that induce genotoxicity in human embryonic kidney (HEK293T) cells expressing luciferase-tagged ELG1; 330,000 compounds, 1.3% hits; HEK293T ELG1-luciferase reporter, luminescence, 16 h; AID 504466, 2011; Potency, µM (doses to about 46 µM), for the others: at the highest dose activity change, positive = activation, most hits filed as activators; further: % of control where 0% means no effect; nearly all actives have a fitted effect of over 60% in size
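Step 1: seed 2,000 HEK293T ELG1-luciferase cells per well. Step 2: add compound or DMSO, incubate 16 hr at 37 °C. Step 3: ONE-Glo, 30 min at room temperature, read luminescence.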
NPC1 promoter act – qHTS Assay for NPC1 Promoter Activators. Huh7 NPC1 promoter luciferase reporter, 24 h. Potency, µM (titrated, usually from 9.22 µM), for the others: at the highest dose activation, usual class: activators. 320,000 compounds, 2.4% hits. AID 485313, 2010; further: % of control where 0% means no effect; nearly all actives have a fitted effect of over 60% in size
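Huh7 reporter cells (NPC1 promoter driving luciferase) are dosed with compound for 24 h at 37 °C, 5% CO2; luciferase detection reagent is then added and luminescence measured after 10 min at ambient temperature.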
SMN2 splice up – qHTS Assay for Enhancers of SMN2 Splice Variant Expression | Potency, µM (titrated, usually from 46.1 µM), without a hit: top-dose activity change, positive = activation, actives largely listed as activators | AID 1458, 2008 | 210,000 compounds, 2.8% hits | HEK293 SMN2-luciferase splicing reporter, luminescence, 30-36 h; further: % of control where 0% means no effect; nearly all actives have a fitted effect of over 55% in size
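HEK293 cells carry an SMN2 minigene-luciferase reporter in which exon 7 inclusion puts luciferase in frame. Cells were seeded at 2000 cells/well, attached for 10-12 hours, then exposed to compounds for 30-36 hours at 37C before ONE-Glo luminescence.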
An asterisk follows results filed as active; ? = inconclusive; . = no result given; [ ] = dose if it differs, or a comment. Most compounds without a hit are left out; they make up all but 7.3% or so of the library. The call rests on the fitted dose curve; in most records, active means well fitted curve in the direction sought with a large enough effect; inconclusive means small, poorly fitted or top-dose-only effect, or another doubt; inactive means no such curve, though single readings can be large; an effect the other way counts as inactive or inconclusive. Potency means the concentration at half of the fitted maximal effect.

SMILES | FLuc modulator | p53 reactivation | Rab9 prom act | ELG1 genotox | NPC1 promoter act | SMN2 splice up
Cc1cc(C)nc(SCc2cnc(C)nc2N)n1 | 2% | -3% | -6% | 8% | -5% | 4%
O=C(/C=C\Nc1ccccn1)c1ccc(Cl)cc1 | 0.19µM* | 4% | 0.1µM* | ? | 0.28µM* | 1µM*
COc1ccc(/C=C(/CC(=O)NCc2ccc(Cl)cc2)c2nc3ccccc3s2)cc1 | -18% | 2% | -4% | 16% | 4% | -13%
CCN(CC)c1ccc2cc(NC(=O)CCC(=O)O)c(=O)oc2c1 | 6.7µM* | -20% | -28% | -12% | -23% | -55%
Cc1ccc2oc(C(=O)Nc3c(C(=O)Nc4cccc(Cl)c4)oc4ccccc34)cc(=O)c2c1 | 0% | . | . | . | . | -3%
CCOC(=O)c1c(N)sc(C(=O)Nc2ccccc2)c1C | 1.2µM* | 10% | 0.32µM* | ? | 0.45µM* | .
CN(CC(=O)Nc1ccc(F)c(F)c1)S(=O)(=O)c1cccs1 | 6% | -2% | -1% | -9% | -2% | .
Cc1ccccc1OCC(O)CN1C(=O)c2ccccc2C1=O (centres undefined) | 13µM* | -2% | 4% | 9% | 3% | .
Cc1csc(SC(C)C(=O)NCC2CCCCC2)n1 (centres undefined) | -1% | 0% | 6% | -2% | -1% | -41%
O=C(NCCO)c1nc2ccccc2s1 | ? | 26% | 1% | 9% | 3% | 0%
CCCc1nn(C)c(C(=O)Nc2ccccc2)c1Cl | 7.6µM* | ? | 1.1µM* | ? | 3.5µM* | -29%
COc1cc(C=O)ccc1OCc1ccc(Cl)nc1 | 4.8µM* | 14% | 10% | ? | -1% | .
CCOc1ccc(NC(=O)c2ccccn2)cc1 | 0.48µM* | -11% | 0.13µM* | ? | ? | 0.79µM*
C/C(=N\NC(=O)C(N)=O)c1ccc(NC(=O)c2cccs2)cc1 | ? | 11% | ? | ? | 27% | ?
Cc1cc(NC(=O)CCC(=O)N(Cc2ccc(F)cc2)C(C(=O)NC2CCCC2)c2ccco2)no1 (centres undefined) | 1% | -1% | -2% | -3% | 1% | .
CCOC(=O)N1CCN(C(=O)c2cc3c(s2)-c2ccccc2OC3)CC1 | 1% | 0% | -5% | 3% | -1% | 1%
O=C(NCCCc1ccccc1)c1ccc([N+](=O)[O-])cc1Cl | 8.5µM* | ? | ? | ? | ? | .
CCc1ccc(C(=O)Nc2ccc3c(c2)n(C)c(=O)n3C)cc1 | 15µM* | . | ? | 18µM* | -4% | .
CCc1ccc(NC(=O)CCC(=O)Nc2nnc(C(F)(F)F)s2)cc1 | 27µM* | 38% | 0% | 9% | 21% | .
Cc1cc(C)c(NC(=O)c2ccc3c(c2)C(=O)N(Cc2cccnc2)C3=O)c(C)c1 | 7% | -2% | -3% | 11% | 1% | .
COc1cc(NC(=O)C(Cc2ccccc2)NS(=O)(=O)c2cccs2)cc(OC)c1 (centres undefined) | -12% | . | . | . | . | .
CCOC(=O)CCc1c(C)c2ccc(OCC(=O)OC(C)C)cc2oc1=O | -17% | 0% | -2% | 0% | -1% | 0%
CCN(CC)c1ccc(C(=O)NNC(=O)c2cccn2C)cc1 | ? | ? | 3.5µM* | ? | ? | .
Cc1nc(NC(=S)NC(=O)c2ccccc2)sc1C(=O)N(C)C | ? | 23% | 25% | 6% | 24% | 2%
CC1CCN(C2=NC(=O)/C(=C/c3cn(-c4ccccc4)nc3-c3cccc(S(=O)(=O)N(C)C)c3)S2)CC1 | 2.7µM* | -24% | ? | 1% | 23% | -2%
CCCCN(C(=O)CSc1nnnn1C)c1c(N)n(Cc2ccccc2)c(=O)[nH]c1=O | 5% | 1% | -4% | 0% | -3% | .
CCCN(CCC)C(=O)Cn1c(=O)n(-c2ccc(CC)cc2)c(=O)c2ccc(C(=O)NCCc3ccccc3)cc21 | 0% | . | . | . | . | -5%
